Among the data in PubChem BioAssay (EPA / NIEHS) are outcome and AC50 values, retold here.

Inconclusive results are not listed. Activity calls are given as the source filed them. How the source made its calls: active means hit-call score of the fitted dose curve at least 0.9, where 1 is the maximum; inconclusive means response in the unintended direction; inactive means score below 0.9.

Nuclear receptor subfamily 1 group I member 2 (Homo sapiens), sequence (O75469 whole entry, looked up, the tested form may be a part): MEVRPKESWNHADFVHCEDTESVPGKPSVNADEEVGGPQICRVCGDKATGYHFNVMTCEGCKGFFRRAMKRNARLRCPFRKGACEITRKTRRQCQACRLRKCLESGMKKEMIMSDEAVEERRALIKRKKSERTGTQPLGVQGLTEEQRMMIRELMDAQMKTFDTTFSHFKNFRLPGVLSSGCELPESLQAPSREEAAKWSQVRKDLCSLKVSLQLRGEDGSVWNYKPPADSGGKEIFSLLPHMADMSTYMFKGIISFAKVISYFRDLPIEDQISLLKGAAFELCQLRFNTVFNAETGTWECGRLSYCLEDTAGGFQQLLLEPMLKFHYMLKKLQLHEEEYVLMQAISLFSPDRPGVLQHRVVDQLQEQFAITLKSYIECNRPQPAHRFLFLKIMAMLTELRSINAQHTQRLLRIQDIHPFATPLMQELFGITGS
human Retinoic Acid Receptor beta (RARb), RARB (gene 5915), sequence (P10826 whole entry, looked up, the tested form may be a part): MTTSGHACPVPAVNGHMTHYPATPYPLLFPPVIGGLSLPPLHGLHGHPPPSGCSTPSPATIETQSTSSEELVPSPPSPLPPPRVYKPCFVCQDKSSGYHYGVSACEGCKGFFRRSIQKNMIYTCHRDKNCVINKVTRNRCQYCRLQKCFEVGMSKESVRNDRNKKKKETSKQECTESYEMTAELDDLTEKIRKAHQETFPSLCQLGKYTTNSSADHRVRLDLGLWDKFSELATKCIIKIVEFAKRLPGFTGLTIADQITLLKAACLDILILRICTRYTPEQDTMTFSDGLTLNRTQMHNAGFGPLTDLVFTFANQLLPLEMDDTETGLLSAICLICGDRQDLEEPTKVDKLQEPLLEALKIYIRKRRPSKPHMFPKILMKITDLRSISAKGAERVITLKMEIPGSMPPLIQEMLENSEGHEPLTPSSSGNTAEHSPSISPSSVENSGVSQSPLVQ
Peroxisome proliferator-activated receptor gamma (Homo sapiens), sequence (P37231 whole entry, looked up, the tested form may be a part): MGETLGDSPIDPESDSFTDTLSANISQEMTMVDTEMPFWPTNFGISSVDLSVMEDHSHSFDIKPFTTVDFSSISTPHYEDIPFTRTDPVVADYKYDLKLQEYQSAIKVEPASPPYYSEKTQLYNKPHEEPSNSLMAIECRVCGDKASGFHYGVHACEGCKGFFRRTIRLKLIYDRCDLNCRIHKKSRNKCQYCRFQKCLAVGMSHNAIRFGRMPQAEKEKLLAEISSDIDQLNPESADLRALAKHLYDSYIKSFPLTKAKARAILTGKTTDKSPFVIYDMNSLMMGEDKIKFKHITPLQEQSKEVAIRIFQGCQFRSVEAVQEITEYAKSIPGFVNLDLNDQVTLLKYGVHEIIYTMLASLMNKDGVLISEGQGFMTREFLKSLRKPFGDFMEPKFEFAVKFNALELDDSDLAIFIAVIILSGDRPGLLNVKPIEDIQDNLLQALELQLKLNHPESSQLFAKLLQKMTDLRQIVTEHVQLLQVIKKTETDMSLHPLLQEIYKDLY

One experiment addresses human Retinoic Acid Receptor beta (RARb), RARB (gene 5915) (UniProt P10826). Nature of the experiment: ATG_RARb_TRANS: Attagene TRANS-FACTORIAL HepG2 Assay for human Retinoic Acid Receptor beta (AID 2283004). Put shortly: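 Induction of reporter mRNA from a chimeric RARb-Gal4 construct was measured by RT-PCR, FAM labelling, HpaI digestion and capillary electrophoresis. Measurements followed 24 h compound treatment of transiently transfected human HepG2 liver cells, with DMSO as baseline.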
On to `O=C(Cl)c1ccc(C(=O)Cl)cc1`, for which the compound was classed as inactive.
On to `C=C[Si](OCCOC)(OCCOC)OCCOC`, for which the outcome was inactive.
For the compound `CC(=O)OC(C)c1ccccc1` (stereo unspecified), the compound was classed as inactive.

The target of the next experiment is Retinoic acid receptor alpha (Homo sapiens) (UniProt P10276). Briefly: ATG_RARa_TRANS: Attagene TRANS-FACTORIAL HepG2 Assay for human Retinoic Acid Receptor alpha (RARa) (AID 2283005). Put shortly: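 Reporter transcripts, measured by RT-PCR with fluorescent labeling and capillary electrophoresis after 24 h dosing, reflect activity of an exogenous human RARa–GAL4 fusion in transiently transfected HepG2. Fitted for increase relative to DMSO.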
Retinoic acid receptor alpha (Homo sapiens), sequence (P10276 whole entry, looked up, the tested form may be a part): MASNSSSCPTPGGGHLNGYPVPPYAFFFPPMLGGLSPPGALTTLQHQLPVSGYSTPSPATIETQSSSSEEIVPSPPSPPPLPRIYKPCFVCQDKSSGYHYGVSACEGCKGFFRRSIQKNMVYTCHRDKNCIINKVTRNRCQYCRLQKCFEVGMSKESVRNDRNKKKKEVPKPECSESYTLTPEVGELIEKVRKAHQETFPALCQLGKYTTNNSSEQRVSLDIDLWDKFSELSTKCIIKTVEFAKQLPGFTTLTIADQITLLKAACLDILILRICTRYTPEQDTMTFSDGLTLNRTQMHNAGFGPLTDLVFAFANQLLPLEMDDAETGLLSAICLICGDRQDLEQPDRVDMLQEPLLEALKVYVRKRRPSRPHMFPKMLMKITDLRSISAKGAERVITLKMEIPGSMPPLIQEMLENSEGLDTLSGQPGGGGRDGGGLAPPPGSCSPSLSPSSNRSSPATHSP
On to `COCC(=O)O`, for which the result was inactive.
`CC1(C)[C@@H]2CC[C@@]1(C)C(=O)C2`: the outcome was inactive.
As for `Cc1c(C(=O)c2c[nH]n(C)c2=O)ccc(S(C)(=O)=O)c1C1=NOCC1`, the compound was called inactive.
Take `CCOc1ccc(NC(N)=O)cc1`: the call was inactive.
For `C=C(C)[C@@H]1CC=C(C)CC1`, the compound was called inactive.
Regarding `Cn1ccnc1`, the compound was classed as inactive.
Regarding `CCc1cccc(CC)c1`, the compound was called inactive.

A further experiment addresses Peroxisome proliferator-activated receptor gamma (Homo sapiens) (UniProt P37231). Nature of the experiment: ATG_PPARg_TRANS: Attagene TRANS-FACTORIAL HepG2 Assay for human Peroxisome Proliferator-activated Receptor-gamma (PPARg) (AID 2283007). The method, boiled down:
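Transient transfection of HepG2 with GAL4-UAS-driven reporter units; chemical dosing 24 h; total RNA → oligo(dT) RT → PCR with reporter primers → 6-FAM primer extension → HpaI digest 2 h 37 C → capillary electrophoresis. Positive direction vs DMSO.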
Turning to `COCC(=O)O`, the compound was called inactive.
Consider `CCCCOCC(C)O` (stereo unspecified), for which the outcome was inactive.
For `CCCCCCOc1ccc(N)cc1`, the call was inactive.
In the case of `CC(=O)/C=C/C1C(C)=CCCC1(C)C` (stereo unspecified), the concentration at half-maximal activity (AC50) – broadly, the concentration giving half of the maximal activity seen – was 42.1 µM (active).
Regarding `CCCCC(C=O)CC` (stereo unspecified), the outcome was inactive.
As to `N=C1C=CC(=C(c2ccc(N)cc2)c2ccc(N)cc2)C=C1`, the AC50 was 31.9 µM (active).
`O=C1c2ccccc2C(=O)c2cc(S(=O)(=O)O)ccc21`: the call was inactive.
Still for that read-out and setting: next, `NNS(=O)(=O)c1ccc(Oc2ccc(S(=O)(=O)NN)cc2)cc1`: “inactive”.
Turning to `C=CCCCCCCCCOC(C)=O`, the outcome was inactive.
Same read-out and setting: next, `CCOc1ccc(NC(N)=O)cc1`: “inactive”; `CCCC(CC)c1ccccc1` (stereo unspecified): “inactive”; `CCCCCCCC(=O)OCC`: “inactive”.
Same read-out and setting: next, `CC(C)(C)N`: “inactive”; `CCCCCCO`: “inactive”; `CCCCNS(=O)(=O)c1ccccc1`: “inactive”.
Still for that read-out and setting: the same measure for `CC1=CCC(C(C)C)C=C1` (stereo unspecified): “inactive”; for `O=C(Oc1ccccc1)c1ccccc1O`: “inactive”.
`C=CC(=O)OCCCCCCCCCC`: the half-maximal activity concentration (AC50) was 3.15 µM (active).
As for `CCc1cccc(CC)c1`, the call was inactive.
With `CC(C)(c1ccccc1)c1ccc(Nc2ccc(C(C)(C)c3ccccc3)cc2)cc1`, the compound was classed as inactive.
On the same count and under the same terms, the same measure for `O=C1CCCN1C1CCCCC1`: “inactive”; for `CCN1CCCC1=O`: “inactive”.

For another experiment, the target named is Nuclear receptor subfamily 1 group I member 2 (Homo sapiens) (UniProt O75469). Briefly: ATG_PXR_TRANS: Attagene TRANS-FACTORIAL HepG2 Assay for human Pregnane X Receptor (PXR) (AID 2283008). Put shortly:
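Measures mRNA induction of a GAL4-UAS-driven reporter in human HepG2 cells transiently expressing PXR fused to Gal4, following 24 h treatment. DMSO served as negative control and baseline.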
With `CCCCOCC(C)O` (stereo unspecified), the compound was called inactive.
On to `O=C(Cl)c1ccc(C(=O)Cl)cc1`, for which the result was inactive.
For the compound `CC1(C)[C@@H]2CC[C@@]1(C)C(=O)C2`, the compound was classed as inactive.
Take `CCCCCCOc1ccc(N)cc1`: the compound was classed as inactive.
On to `Cc1c(C(=O)c2c[nH]n(C)c2=O)ccc(S(C)(=O)=O)c1C1=NOCC1`, for which the outcome was inactive.
With `CC(=O)/C=C/C1C(C)=CCCC1(C)C` (stereo unspecified), the AC50 was 2.79 µM (active).
Take `CCCCC(C=O)CC` (stereo unspecified): the compound was called inactive.
For `N=C1C=CC(=C(c2ccc(N)cc2)c2ccc(N)cc2)C=C1`, the compound was called inactive.
`NNS(=O)(=O)c1ccc(Oc2ccc(S(=O)(=O)NN)cc2)cc1`: the call was inactive.
Turning to `C=C[Si](OCCOC)(OCCOC)OCCOC`, the call was inactive.
`C=C(C)C1CC=C(C)CC1` (stereo unspecified): the result was inactive.
`C=CCCCCCCCCOC(C)=O`: the result was inactive.
Regarding `C=C1C[C@H]2[C@@H]3C=C(C)C4=CC(=O)CC[C@]4(C)[C@H]3CC[C@]2(C)[C@@]1(OC(C)=O)C(C)=O`, the outcome was inactive.
Regarding `CCCC(CC)c1ccccc1` (stereo unspecified), the compound was classed as inactive.
The same measure, in the same setting: the same measure for `CCCCCCCC(=O)OCC`: “inactive”; for `CC(C)(C)N`: “inactive”; for `CCCCCCO`: “inactive”.
In the case of `CCCCNS(=O)(=O)c1ccccc1`, the compound was called inactive.
As for `CC1=CCC(C(C)C)C=C1` (stereo unspecified), the half-maximal activity concentration (AC50) is 7.16 µM (active).
For the compound `O=C(Oc1ccccc1)c1ccccc1O`, the compound was classed as inactive.
Still for that read-out and setting: the same measure for `C=CC(=O)OCCCCCCCCCC`: “inactive”; for `CC(C)(c1ccccc1)c1ccc(Nc2ccc(C(C)(C)c3ccccc3)cc2)cc1`: “inactive”; for `O=C1CCCN1C1CCCCC1`: “inactive”.
With `CCN1CCCC1=O`, the call was inactive.
